Measured values: PubChem BioAssay AID1159580 (chemical genetic matrix, 2015)
Among all 5,500 compounds or so, about 2,000 (36%) were called active. About 18% were inconclusive and are not listed. Cut-off read from the data, not from the text of the source: active = normalized growth mostly below about 0.91 (no sharp cut-off); inconclusive = no clear call, values can overlap the other calls; inactive = mostly above about 0.92. The list shows a part of the results.

Test: chemical genetic growth profiling, strain panel (AID 1159580);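 note: tested at 20 µM; growth read once vehicle control cultures reached saturation at 30 °C; 1 = growth at the plate median or of vehicle wells; lower values mean less growth of the strain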
Settings: S. cerevisiae deletion strains, growth OD

Measured: normalized growth

NCCc1c[nH]c2ccc(C(N)=O)cc12
inactive: locus YAL040C, strain CLN3, stronger effect = lower value 1.1 | locus YCL061C, strain MRC1 (second series), stronger effect = lower value 1 | locus YDR363W, strain ESC2, stronger effect = lower value 1.01 | locus YER002W, strain NOP16, stronger effect = lower value 1.01 | locus YGR078C, strain PAC10, stronger effect = lower value 1.02 | locus YMR307W, strain GAS1, stronger effect = lower value 1 | locus YNL153C, strain GIM3, stronger effect = lower value 1.01 | locus YNL175C, strain NOP13, stronger effect = lower value 1.01 | locus YNL197C, strain WHI3, stronger effect = lower value 1.02 | locus YNL224C, strain SQS1, stronger effect = lower value 0.997 | locus YOR083W, strain WHI5 (second series), stronger effect = lower value 1.02 | locus YPL241C, strain CIN2, stronger effect = lower value 1
